Compounds with a hit are over-represented: about 19% of the library has one in this group of screens.
HT1080 IDH1KD tx: qHTS for induction of synthetic lethality in tumor cells producing 2HG: qHTS for the HT-1080-IDH1KD cell line; HT-1080 IDH1 knockdown viability, ATP luminescence, 48 h; 360,000 compounds, 2% hits; Potency, µM (highest dose often 46.1 µM), actives largely listed as cytotoxic; AID 686971, 2013
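Knockdown cells (IDH1KD HT-1080) received compounds 2 h after plating at 750 cells/well and were kept 48 h at 37 °C in 5% FBS RPMI. A CellTiter-Glo luminescence read gave % activity for curve fitting.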
IL1B secr inh: qHTS for Inhibitors of Inflammasome Signaling: IL-1-beta AlphaLISA Primary Screen; THP-1 LPS/ATP IL-1B secretion, AlphaLISA, 16 h; hits give low values; activity change, % at 57.5 µM; 360,000 compounds, 4.7% hits; AID 743279, 2014; in the data active = activity change below about -50%; inconclusive = mostly about -30% to -49%
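Secreted IL-1B measured by AlphaLISA bead assay after 16 h compound exposure of THP-1 cells; compounds (final up to 57.5 uM) added 1 h before LPS (250 ng/mL) and ATP (1.25 mM) stimulation; lower signal means less secretion.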
ELG1 DNA repair: qHTS screen for small molecules that inhibit ELG1-dependent DNA repair in human embryonic kidney (HEK293T) cells expressing luciferase-tagged ELG1 | HEK293T ELG1-luciferase reporter, luminescence, 16 h; DNA damage induced by 5-fluorouridine | Potency, µM (highest dose often 46.1 µM), actives largely listed as inhibitors | 330,000 compounds, 2.3% hits; note: nearly all actives have a fitted effect of over 55% in size
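DMSO vehicle served as the neutral condition. Each well held 2,000 cells given 5-fluorouridine plus compound; after 16 hr at 37 °C/5% CO2, ONE-Glo was added and luciferase measured 30 min later.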
HT1080-NT tox: qHTS for induction of synthetic lethality in tumor cells producing 2HG: qHTS for the HT-1080-NT fibrosarcoma cell line; HT-1080-NT fibrosarcoma viability, CellTiter-Glo ATP luminescence, 48 h; 360,000 compounds, 1.6% hits; Potency, µM (titrated, usually from 46.1 µM), hits mostly cytotoxic;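 note: NT is the 2HG producing partner of a matched IDH1 knockdown line; nearly all actives have a fitted effect of over 55% in size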
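A 48-hour cytotoxicity screen used HT-1080-NT cells plated 2 hours before compound delivery. ATP-based CellTiter-Glo luminescence measured viability, normalized to DMSO and no-cell controls.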
DT40 TDP1 CPT: qHTS for Inhibitors of human tyrosyl-DNA phosphodiesterase 1 (TDP1): qHTS in cells in presence of CPT; Potency, µM (top dose mostly 46.2 µM), actives largely listed as inhibitors; 420,000 compounds, 12% hits; chicken DT40 Tdp1-/-;hTDP1 cells + 20 nM CPT, ATP luminescence, 48 h; note: nearly all actives have a fitted effect of over 55% in size
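Chicken DT40 Tdp1-/- cells stably complemented with human TDP1 were seeded at 400 cells/well in medium containing 20 nM camptothecin, exposed to pin-transferred compounds, and grown at 37 °C for at least 48 hr. Viability was read as ATP luminescence.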
DT40 TDP1 no CPT: qHTS for Inhibitors of human tyrosyl-DNA phosphodiesterase 1 (TDP1): qHTS in cells in absence of CPT | DT40 Tdp1-/- hTDP1 cells, no CPT, ATP luminescence, 48 h | 420,000 compounds, 15% hits | Potency, µM (doses to about 46.2 µM), actives largely listed as inhibitors; note: nearly all actives have a fitted effect of over 55% in size
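Stably hTDP1-transfected Tdp1-null chicken DT40 cells were treated with library compounds minus camptothecin and grown for at least 48 hr at 37 °C, after which cellular ATP was quantified by luminescence.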
Hits are given with their value; n = inactive; u = inconclusive; x = no result shown; [ ] = remark or other dose. Unless noted, calls come from the whole dose curve; as a rule, active = well fitted curve in the direction sought with a large enough effect; inconclusive = small, poorly fitted or top-dose-only effect, or another doubt; inactive = no such curve, though single readings can be large; an effect the other way counts as inactive or inconclusive.

SMILES | HT1080 IDH1KD tx | IL1B secr inh | ELG1 DNA repair | HT1080-NT tox | DT40 TDP1 CPT | DT40 TDP1 no CPT
O=C(c1ccccc1)C1C(c2ccccc2)C1[N+](=O)[O-] (stereo unspecified) | n | -56.1 | n | n | n | n
CCC1=Nc2cc(C(=O)NCc3ccco3)ccc2Sc2ccc(C)cc21 | 1.3µM | n | n | 1.3µM | 1.5µM | 1.3µM
CCCCN(C(=O)CCC(=O)Nc1cc(C)on1)C(C(=O)NC1CCCC1)c1ccccc1C (stereo unspecified) | n | n | n | n | u | u
O=C(CSc1nc2c(oc3ccccc32)c(=O)n1Cc1ccco1)Nc1cccc(Cl)c1 | x | x | x | x | u | 20.6µM
O=C(NC1CCCC1)c1ccc2c(c1)N(Cc1ccccc1Cl)C(=O)c1ccccc1S2 | x | x | x | x | n | u
CCCC(=O)Nc1nnc2n1CCS2 | x | x | x | x | n | n
Cc1nn(CC(=O)N2CCC(C)CC2)c(=O)c2cc3occc3n12 | x | x | x | x | n | n
O=C(CCC(=O)c1cccs1)NCc1ccccc1Cl | n | n | n | n | n | n
CCOC(=O)C1(Cc2ccccc2C)CCCN(C(=O)c2ccoc2)C1 (stereo unspecified) | n | n | u | n | n | u
O=C(O)c1cc(=O)c2ccc(Cl)cc2[nH]1 | x | x | x | x | n | n
COc1ccc(CNc2nc(NC(C)=O)nn2-c2ccccc2)cc1 | n | n | n | n | n | n
FC(F)(F)c1ccccc1-c1ccc2ncnc(NC3CC3)c2c1 | x | x | x | x | 23µM | 21µM
CC(C)CN(C(=O)COC(=O)c1ccc2c(c1)OCO2)c1c(N)n(Cc2ccccc2)c(=O)[nH]c1=O | n | -55 | n | n | n | n
O=C(Nc1ccc(Br)cc1)c1cc(-c2ccncc2)nc2ccccc12 | 8.2µM | n | u | 6.5µM | u | 16µM
Cc1ccc(NC(=O)CSc2nc3c(c(=O)[nH]2)CN(Cc2ccc(F)cc2)CC3)cc1C | n | n | u | n | u | u
CC(C)(CNCc1ccccc1)NS(=O)(=O)c1ccccc1 | n | n | n | n | n | n
CCOC(=O)C1=CCC(c2ccccc2)N(S(=O)(=O)c2ccccc2)C1 (stereo unspecified) | n | n | x | n | 23µM | 18µM
Cn1c(=O)cc(SCC(=O)NCCC2=CCCCC2)c2ccc(Cl)cc21 | n | n | n | n | n | n
Cc1ccc(NC(=O)C(C)n2nnc3sc4c(c3c2=O)CCCC4)cc1Cl (stereo unspecified) | x | x | x | x | u | 15µM
C=CCn1c(N)c(C(=O)OC(C)(C)C)c2nc3ccccc3nc21 | n | u | u | n | 20.6µM | 11.6µM
CCOC(=O)COc1ccccc1/C=N/O | n | n | n | n | n | n
Cc1ccc2c(c1)c1c(n2CC(O)CN2CCC(C)CC2)CCCC1 (stereo unspecified) | n | -65 | n | n | u | 26µM
COc1ccccc1CN1CCCC2(CCN(C(=O)c3cccc(F)c3)CC2)C1 | x | x | x | x | n | n
O=C(NCc1ccco1)/C(=C/c1cccc(C(F)(F)F)c1)c1nc2ccccc2[nH]1 | u | -115.0 | n | u | 9.2µM | 5.8µM
